# Anthrax LT inh: inhibitors of anthrax lethal toxin internalization; Cells, anthrax lethal toxin internalization, FRET ratio (460/530); Potency, µM (highest dose often 40 µM), without a hit: at the highest dose activity change, negative = inhibition, usual class: inhibitors; 70,000 tested, 0.67% active; further: on the % scale 0 is the no-effect control and ±100 the full control effect; nearly all actives have a fitted effect of over 50% in size
# SmPrx2 inh: Schistosoma mansoni Prx2 inhibition; AID 448; 65,000 tested, 0.07% active; Potency, µM; S. mansoni Prx2 activity coupled to TGR/GSH (TGR is thioredoxin glutathione reductase), NADPH fluorescence loss, qHTS
#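 Prx2 inhibition was measured as reduced NADPH consumption when electrons flowed from NADPH through TGR and glutathione to Prx2 and H2O2. Plates were read kinetically over 8 min; enzyme reagents were held at 4 deg C during dispensing.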
# AmpC det inh: inhibitors of E. coli AmpC beta-lactamase with detergent; P00811; purified AmpC, nitrocefin hydrolysis with detergent; Potency, µM (series often up to 28.7 µM), without a hit: top-dose activity change, negative = inhibition; 71,000 tested, 0.09% active; AID 584; active means well fitted curve in the direction sought with a large enough effect; inconclusive means small, poorly fitted or top-dose-only effect; further: on the % scale 0 is the no-effect control and ±100 the full control effect
# Target sequence (P00811 whole entry, looked up): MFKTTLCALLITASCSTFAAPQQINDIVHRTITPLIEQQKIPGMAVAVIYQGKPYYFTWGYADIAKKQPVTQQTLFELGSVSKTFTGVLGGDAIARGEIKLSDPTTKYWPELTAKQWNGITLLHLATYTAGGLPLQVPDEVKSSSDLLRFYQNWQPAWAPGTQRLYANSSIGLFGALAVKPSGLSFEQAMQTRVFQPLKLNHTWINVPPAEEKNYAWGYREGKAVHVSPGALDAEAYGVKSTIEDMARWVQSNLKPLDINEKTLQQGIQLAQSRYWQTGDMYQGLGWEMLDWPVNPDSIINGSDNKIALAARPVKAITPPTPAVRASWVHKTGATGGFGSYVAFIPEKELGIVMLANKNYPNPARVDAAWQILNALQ
#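 E. coli AmpC (5.3 nM) in 20 mM phosphate pH 7.0 with 0.01% Triton X-100, preincubated 15 min RT with compound; nitrocefin (2 uL of 800 uM stock) hydrolysis followed by 480 nm absorbance every 20 s over 4 min.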
# AmpC inh no det: inhibitors of E. coli AmpC beta-lactamase without detergent. P00811. AmpC nitrocefin hydrolysis, absorbance 480 nm, no detergent. Potency, µM (top dose mostly 28.7 µM), for the others: at the top dose activity change, negative = inhibition. 71,000 tested, 1.8% active; further: % of control where 0% means no effect
#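 Enzyme, pH 7.0 phosphate. Compound titrations were pre-incubated with AmpC for 15 min at room temperature before nitrocefin (stock 800 uM) addition; product formation was recorded at 480 nm every 20 s for 4 min.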
# An asterisk follows results filed as active; ? = inconclusive; · = not tested or not shown; [ ] = remark or other dose. An excerpt weighted towards active compounds, which were near 2.4% of everything screened. Unless noted, the call rests on the fitted dose curve. Potency means the concentration at half of the fitted maximal effect.
SMILES,Anthrax LT inh,SmPrx2 inh,AmpC det inh,AmpC inh no det
COc1ccc(-c2cc(=O)c3c(O)cc(O)cc3o2)cc1,-5%[3.58 µM],>57,-5%[12.8 µM],-20%[12.8 µM]
Cc1ccc(OCc2nc(-c3ccccc3)no2)c(C)c1,?,·,3%,-10%
CCC(Sc1nc2cc3c(cc2c(=O)n1Cc1ccco1)OCO3)C(=O)Nc1cccc(OC)c1 (stereo not drawn),3%,>57,-3%,5%
CCn1c(NC(=O)c2cccc(Cn3cc(Cl)cn3)c2)nc2ccccc21,1%,>57,19%,4µM*[single pt active]
Cn1cccc1C(=O)NC(=O)COC(=O)c1ccccc1Sc1ccccc1C#N,?,>57,0%,4µM*
CO[Si](CCCNCCC[Si](OC)(OC)OC)(OC)OC,0%,·,10%,-17%
C=C(C)CSc1nc(N)c(C#N)c(-c2ccc(C)cc2)c1C#N,?,>57,19%,6.3µM*
Cc1ccc(S(=O)(=O)NCC(=O)N(CC(=O)NCc2ccco2)Cc2ccc3c(c2)OCO3)cc1,10%,>57,1%,-14%
CC1CCN(c2nnc(N)s2)CC1,1%,·,10%,5%
CCCN(CCC)CCNC(=O)CS(=O)Cc1nc(-c2ccc(C)cc2)oc1C (stereo not drawn),11%,>57,-3%,25%
Cc1nc(NC(=O)c2ccccc2)sc1-c1csc(NCc2ccco2)n1,?,>57,14%,13µM*
Cc1ccc2nc(NC(=O)CN(C)S(=O)(=O)c3ccc(Br)s3)sc2c1,5µM*,>57,3%,-22%
CCCC(c1cc(C(C)(C)C)c(O)cc1C)c1cc(C(C)(C)C)c(O)cc1C,?,>57,-2%[5.75 µM],4µM*[single pt active]
O=C(N[C@@H](Cc1ccccc1)C(=O)CCl)OCc1ccccc1,16µM*,>57,-5%,-2%
CCC(=O)N1CCN(c2ccc(NC(=O)c3cc4ccccc4o3)cc2Cl)CC1,10µM*,>57,-5%,109%
CCOC(=O)C1C2C=CC3(CN(c4ccc(Cl)c(F)c4)C(=O)C13)O2 (stereo not drawn),14%,>57,10%,2µM*[single pt active]
O=C1c2ccccc2NC(c2ccco2)N1O (stereo not drawn),-3%,·,0%,-9%
CCCC[C@@H]1C[C@H]1C(NC(=O)c1ccco1)c1ccc(Cl)cc1 (stereo partly drawn),?,>57,-4%,10µM*[single pt active]
Cc1cc(C)cc(N(CC(=O)N2CCn3c2nc2ccccc23)S(=O)(=O)c2c(C)noc2C)c1,?,>57,11%,4µM*[single pt active]
O=C(Nc1ccccc1)N1CCC(C(=O)N2CCN(S(=O)(=O)c3cccc(F)c3)CC2)CC1,-4%,>57,0%,41%
Cn1c(=O)oc2cc(S(=O)(=O)N3CCC(C(=O)N4CCN(c5ccccc5)CC4)CC3)ccc21,-3%,>57,12%,12%
CCn1c2ccccc2c2cc(NC(=O)C3CCN(S(=O)(=O)c4cccs4)CC3)ccc21,-28%,>57,-1%,13µM*
O=C1NO[C@H]2[C@@H]1CN[C@@H]2C(=O)O,8%,·,·,·
CCOC(=O)C(/C(N)=N/C(=O)Nc1ccccc1)=C(\C)O,2%,>57,-9%,6%
O=C(C1CC1)N1CCc2cc(Br)cc(S(=O)(=O)N3CCCCCC3)c21,?,>57,-3%,39%
SMILES,Anthrax LT inh,SmPrx2 inh,AmpC det inh,AmpC inh no det
Cc1ccc(N=Nc2c(O)ccc3cc(S(=O)(=O)O)ccc23)cc1,-14%[8 µM],>57,-5%[5.75 µM],-1%[5.75 µM]
CCOC(=O)N1CCN(S(=O)(=O)c2ccc(C)c(C)c2C)CC1,17%,>57,-9%,63%
CCOC(=O)C1CCN(c2c(N3CCN(c4ccccc4OC)CC3)c(=O)c2=O)CC1,-6%,>57,7%,11%
O=C(C1CCN(S(=O)(=O)c2cccc3cccnc23)CC1)N1CCc2ccccc21,7%,>57,-6%,17%
N#Cc1ccc(NC(=O)Nc2ccc(Cl)cc2)cc1,4µM*,>57,13%,?
CCOC(=O)C1CCCN(c2c(NCCc3ccc(S(N)(=O)=O)cc3)c(=O)c2=O)C1 (stereo not drawn),0%,>57,13%,4µM*[single pt active]
COc1ccc2cc(C(=O)Nc3c(C)n(C)n(-c4ccccc4)c3=O)sc(=O)c2c1OC,-6%,>57,10%,2.5µM*[single pt active]
CCCCn1c2c(c3ccccc31)CCc1nonc1-2,?,>57,26%,4µM*[single pt active]
Cc1cc(C)c(S(N)(=O)=O)c(C)c1-n1cnnn1,0%,>57,-3%,5%
COC(=O)c1cc(-c2ccc(Br)cc2)on1,-16%,>57,11%,4µM*[single pt active]
Cc1ccc(-n2nc(C(=O)NCc3ccco3)c3c4ccccc4n(C)c3c2=O)cc1,-18%,>57,6%,28%

# Compound activity as filed in PubChem.
